# Measurements reported in PubChem BioAssay.
# The source made the active and inactive calls.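 Rule for the calls, unless noted: active = inhibition at or above 50% at 10 µM; inactive = inhibition below 50%.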
# Tests used:
# [1] = inhibitors of TNFa-induced NFkB p65 translocation, primary screen, imaging, HUVEC, MLSMR starter and 10KST1 sets (AID 438;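 active = inhibition above 20% together with a positive visual image hit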;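 note: compound added about 3h40 before a 20 min TNFalpha stimulation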;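 for inhibition: signal is the nuclear over cytoplasmic p65 intensity ratio per well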); conditions: HUVEC TNFa-induced p65 nuclear translocation; cell count: measured here: nuclei count (cytotoxicity indicator), at 2.08 µM; inhibition: at 2 µM, stronger effect = higher value, 0% TNFa-plus-vehicle, 100% no-TNFa wells
# [2] = inhibitors of mutant huntingtin aggregation, primary screen, imaging, exon1htt(103Q)mCFP cells, high-content imaging (AID 483;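 active = visual image review flags a hit and inhibition of aggregation exceeds 20%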;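 note: compound exposure lasted 3 days before fixation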;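 for nuclei count: percent of the per-plate median nuclei count of sample wells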); conditions: exon1htt(103Q)mCFP cell line, aggregate imaging, at 2 µM; inhibition of aggregation: stronger effect = higher value; nuclei count: measured here: cell count, toxicity
# [3] = inhibitors of E-selectin induction by TNFa, primary screen, imaging, HUVEC, immunofluorescence, MLSMR starter and 10KST1 sets (AID 487;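 active = visually confirmed hit in the image check and inhibition above 20%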;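 for inhibition: signal is fraction of cell area covered by stained E-selectin grains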;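 for nuclei count: 100% = median nuclei count of all wells on the same plate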); conditions: HUVEC TNFalpha-induced E-selectin immunofluorescence imaging, at 2 µM; inhibition: stronger effect = higher value; nuclei count: measured here: cell number, toxicity
# [4] = target: Voltage-gated potassium channel subunit beta-2 (Rattus norvegicus) (UniProt P62483); experiment: KvBeta enzyme negative modulators, primary screen, biochemical, NADPH fluorescence (AID 622;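 active = fluorescence slope higher than the sample average by over 3 SD, cut at about -0.22 in these data, passing the limit was not always enough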;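 note: slope of raw intensity against log time taken from 70 to 1610 s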); conditions: recombinant KvBeta, 4-cyanobenzaldehyde reduction, at 10 µM, stronger effect = higher value
# Voltage-gated potassium channel subunit beta-2 (Rattus norvegicus), sequence (P62483 whole entry, looked up): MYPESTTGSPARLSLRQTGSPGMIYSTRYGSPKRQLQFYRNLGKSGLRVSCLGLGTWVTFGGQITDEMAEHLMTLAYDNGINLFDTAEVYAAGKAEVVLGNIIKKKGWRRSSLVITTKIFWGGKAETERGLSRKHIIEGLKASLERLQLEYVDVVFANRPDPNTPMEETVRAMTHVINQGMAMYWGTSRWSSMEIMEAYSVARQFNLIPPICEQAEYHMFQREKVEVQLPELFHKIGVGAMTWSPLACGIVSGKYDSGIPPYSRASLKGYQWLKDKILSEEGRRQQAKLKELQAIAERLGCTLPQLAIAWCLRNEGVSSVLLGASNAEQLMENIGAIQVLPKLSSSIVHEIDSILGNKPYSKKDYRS
# [5] = target: Voltage-gated potassium channel subunit beta-2 (Rattus norvegicus) (UniProt P62483); experiment: KvBeta positive modulators, primary screen, biochemical, NADPH fluorescence (AID 623;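 active = NADPH fluorescence slope more negative than the mean of all samples by about 3 SD, 99.7% confidence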;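 note: fluorescence intensity change per second fitted from 20 to 320 s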); conditions: Recombinant KvBeta, NADPH fluorescence decrease slope, 10 min; at 10 µM; stronger effect = lower value
# [6] = target: Alpha-2C adrenergic receptor (Homo sapiens) (UniProt P18825); experiment: modulators of alpha2C/GIRK thallium flux, primary screen, cell-based, HEK293 alpha2C/GIRK1/2 (AID 624;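 active = fluorescence slope after compound addition differing from the mean of all screened samples at 99.7% confidence, in either direction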;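 note: slope of fluorescence ratio to pre-addition baseline per second over 15 to 24 s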); conditions: thallium flux BTC fluorescence, at 10 µM, actives lie on both sides
# Alpha-2C adrenergic receptor (Homo sapiens), sequence (P18825 whole entry, looked up): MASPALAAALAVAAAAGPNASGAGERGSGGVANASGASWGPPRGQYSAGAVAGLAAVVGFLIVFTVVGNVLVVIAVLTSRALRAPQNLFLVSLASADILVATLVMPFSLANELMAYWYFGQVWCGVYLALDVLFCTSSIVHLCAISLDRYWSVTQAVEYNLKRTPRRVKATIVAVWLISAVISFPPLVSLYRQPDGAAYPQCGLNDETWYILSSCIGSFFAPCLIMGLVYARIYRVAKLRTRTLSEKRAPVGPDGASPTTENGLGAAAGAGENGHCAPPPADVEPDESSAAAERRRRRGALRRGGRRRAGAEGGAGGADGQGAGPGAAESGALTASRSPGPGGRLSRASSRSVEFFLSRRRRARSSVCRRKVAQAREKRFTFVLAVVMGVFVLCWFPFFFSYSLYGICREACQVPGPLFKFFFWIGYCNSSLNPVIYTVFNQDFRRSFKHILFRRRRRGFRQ
# [7] = inhibitors of Sendai virus-induced IRF3 signaling, primary screen, TLR/RLR signaling modifier project, cell-based, Sendai virus stimulus, luciferase, 10K MLSCN set (AID 602276); conditions: HEK293 RL24 IRF3 luciferase reporter, at 10 µM, stronger effect = higher value;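 note: firefly luciferase from ISG56 promoter only with Renilla not read in this screen; 0% = Sendai virus plus DMSO and 100% = medium plus DMSO without virus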
# [8] = inhibitors of poly I:C-induced TLR3 signaling, primary screen, cell-based, poly I:C stimulus, luciferase, 10K MLSCN set (AID 602277;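 active = inhibition of the reporter signal at or above 50%; inactive = inhibition below 50%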); conditions: HEK293-TLR3 RL24 IRF3 luciferase reporter, at 10 µM, stronger effect = higher value
Structure (SMILES),cell count [1],inhibition [1],inhibition of aggregation [2],nuclei count [2] [%],inhibition [3],nuclei count [3] [%],fluorescence slope [4],NADPH fluorescence slope [5],slope [6],inhibition [7],inhibition [8]
O=C(CSc1nnc(-c2ccccc2Br)o1)Nc1cccc2ccccc12,541,-12.1% (inactive),16.2% (inactive),81.3,33.7% (inactive),65.3,-0.546 (inactive),2.3e-05 (inactive),0.00661 (inactive),1.31% (inactive),-12.6% (inactive)
Cc1ccc(N=C2NC(=O)CS2)c(C)c1,607,7.4% (inactive),22.3% (inactive),95.2,59.4% (active),76.3,-0.47 (inactive),-2.8e-05 (inactive),0.00603 (inactive),2.6% (inactive),21.7% (inactive)
Cn1cnc2c1c(=O)n(Cc1cccc(Br)c1)c(=O)n2C,320,1.4% (inactive),9.8% (inactive),113,-17.1% (inactive),122,-0.38 (inactive),8.1e-07 (inactive),0.00734 (inactive),14.2% (inactive),14.4% (inactive)
Cc1ccc(NCC(O)C(O)C(O)CO)cc1C (centres undefined),516,0.6% (inactive),1.3% (inactive),115,-52.4% (inactive),128,-0.455 (inactive),5.8e-07 (inactive),0.00562 (inactive),8.39% (inactive),8.99% (inactive)
COc1ccc(OCCC(=O)NCc2ccccc2)cc1,694,0.4% (inactive),19.2% (inactive),91.9,-93.5% (inactive),102,-0.509 (inactive),9e-06 (inactive),0.00495 (inactive),4.97% (inactive),7.69% (inactive)
COc1cc2c(cc1OC)C(c1ccc(C)o1)CC(=O)N2 (centres undefined),748,0% (inactive),-33.4% (inactive),112,-48.1% (inactive),122,-0.574 (inactive),-3e-05 (inactive),0.00589 (inactive),11.9% (inactive),30.4% (inactive)
COc1cc(NS(=O)(=O)N2CCCC2)cc(OC)c1OC,712,0.7% (inactive),9% (inactive),95.3,-115% (inactive),128,-0.498 (inactive),-1.9e-05 (inactive),0.00502 (inactive),7.48% (inactive),16.9% (inactive)
CCOc1ccc(-n2cc(C(=O)N3CCN(C)CC3)c3cc(OC)c(OC)cc3c2=O)cc1,393,8.8% (inactive),0.2% (inactive),99.4,-54.1% (inactive),121,-0.524 (inactive),1.6e-05 (inactive),0.007 (inactive),-29.8% (inactive),-2.36% (inactive)
CCOC(=O)CN1C(=O)C(=O)c2cccc(C)c21,651,-4.4% (inactive),-8.1% (inactive),119,-62.9% (inactive),119,-0.601 (inactive),-4.5e-05 (inactive),0.00699 (inactive),15.4% (inactive),34.9% (inactive)
O=S(=O)(c1cccc(-c2nnco2)c1)N1CCCC1,453,0.5% (inactive),-4.5% (inactive),95.9,0.2% (inactive),108,-0.519 (inactive),-4.3e-05 (inactive),0.00457 (inactive),8.27% (inactive),13.9% (inactive)
Cc1ccc2nc(-c3ccccn3)cc(C(=O)N3CCN(c4ncccn4)CC3)c2c1,367,-5.9% (inactive),0% (inactive),107,6% (inactive),115,-0.346 (inactive),-5.1e-05 (inactive),0.00536 (inactive),4.96% (inactive),8.03% (inactive)
Cn1c(-c2cc(Br)ccc2O)n[nH]c1=S,440,5.5% (inactive),-2.6% (inactive),109,-76.5% (inactive),118,-0.51 (inactive),4.9e-05 (inactive),0.00989 (inactive),-4.65% (inactive),-14.4% (inactive)
CCOC(=O)C1CCCN(CC(=O)NC2CC2)C1 (centres undefined),446,1.1% (inactive),-11.4% (inactive),98.9,-23.9% (inactive),101,-0.318 (inactive),-7.1e-05 (inactive),0.00531 (inactive),13.3% (inactive),15.3% (inactive)
COc1cc(C(=O)Nc2nc(-c3cccs3)cs2)cc(OC)c1OC,475,-4.8% (inactive),-20.4% (inactive),98.7,-18.4% (inactive),106,-0.507 (inactive),-6.5e-06 (inactive),0.00722 (inactive),-6.01% (inactive),-12% (inactive)
